# Test results as given in PubChem BioAssay.
# Experiment: hepatitis C replication reporter changes, two-sided – Huh7 cells, luciferase reporter, HCV replication inhibitor project, primary screen (AID 1109);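 further: huh7 hepatoma cells harbouring a luciferase neomycin HCV replicon reporter; luciferase luminescence as measure of HCV replicon replication; test concentration not given here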
# Settings: Huh7 HCV replicon luciferase reporter, 48 h; higher = more signal
row,Structure (SMILES),z-score
1,CC(CO)N1C(=O)[C@@H]2C3C(=O)OCCC/C=C\[C@H]3OC23C=CCN(C(C)(C)C)C(=O)[C@@H]13 (stereo not given in full),0.367
2,CN1C(=O)C2C=CC(C(O)c3ccccc3)N(N(c3ccccc3)c3ccccc3)C2C1=O (stereo not given),-0.442
3,C=CCOC(=O)[C@H]1[C@@H]2C(=O)O[C@@H](c3ccccc3)[C@@H](c3ccccc3)N2[C@@H](c2ccc(OCCOC(=O)[C@@H]3C[C@@H]4C(=O)N[C@@H](CCCCNC(C)=O)C(=O)N4[C@@H]3c3ccc(O)cc3)cc2)[C@]12C(=O)Nc1ccccc12,-0.413
4,C[C@H]1C2[C@H](Cc3ccccc3)NC(=O)[C@]23C(=O)N[C@H](Cc2ccccc2)C(=O)N2CCC[C@H]2C(=O)NC/C=C\C/C=C/C3[C@@H]2O[C@]12C (stereo not given in full),0.255
5,CC(C)C(O)C1C=CC2C(=O)NC(=O)C2N1Nc1ccc(Cl)cc1Cl (stereo not given),-0.88
6,COC(=O)C(CC#Cc1ccc2c(c1)[C@]1(C(=O)N2)[C@H](C(=O)Nc2nc3ccccc3s2)[C@H]2C(=O)O[C@H](c3ccccc3)[C@H](c3ccccc3)N2[C@@H]1c1ccc(O)cc1)C(=O)OC,-0.801
7,CC(C)C(O)C1C=CC2C(=O)N(c3ccccc3)C(=O)C2N1Nc1ccc([N+](=O)[O-])cc1 (stereo not given),0.285
8,CC(C)C[C@@H]1NC(=O)[C@@H]2C[C@H](C(=O)NCc3ccc(F)cc3)[C@H](c3cccc(OCCO)c3)N2C1=O,-0.992
9,CCCC[C@H]1OB(O)C[C@H]2C1=C(COC)C[C@H]1C(=O)N(C)C(=O)[C@H]12,-0.918
10,COCCOC(=O)N1C(=O)[C@@]2(c3cc(C#Cc4ccc(OC)cc4)ccc31)[C@H](c1ccccc1OCCO)N1[C@H](c3ccccc3)[C@H](c3ccccc3)OC(=O)[C@H]1[C@@H]2C(=O)NC[C@H](O)c1ccccc1,-2.03
